Reference: the supplement of paper PMC10849652
About 7,900 targets were measured; listed, in parts, are those with a hit and a random draw of the rest. About 0.6% of all pairs of compound and target were hits. Unmarked numbers belong to inactive results.

Legend:
Test in all cases: log2 fold change, soluble protein after heating vs DMSO (PISA); higher = thermal stabilisation; K562 cells, 10 uM, 30 min; active = over 0.2 and 3.5 SD of the protein, either way, in both replicates (recomputed)
[1] = compound: CC[C@@H]1C(=O)N(C)c2cnc(Nc3ccc(C(=O)NC4CCN(C)CC4)cc3OC)nc2N1C1CCCC1
In short: (§1)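 Aliquots of K562 cells (2×10^6 cells/mL) treated with 10 μM compound for 30 min were heated for 3 min over 48°C-58°C. After pooling and extraction in PBS with 0.5% NP-40 at 4°C, soluble protein from a 21,000xg, 90 min spin was quantified by TMTpro 16plex LC-MS/MS with channel sums equalised. Thermal stability is expressed against control samples, from duplicates, as a log2 fold change.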

volasertib = compound: CC[C@@H]1C(=O)N(C)c2cnc(Nc3ccc(C(=O)N[C@H]4CC[C@H](N5CCN(CC6CC6)CC5)CC4)cc3OC)nc2N1C(C)C [volasertib]
In short: as §1

epoxomicin = compound: CC[C@H](C)[C@@H](C(=O)N[C@@H]([C@@H](C)O)C(=O)N[C@@H](CC(C)C)C(=O)[C@]1(CO1)C)NC(=O)[C@H]([C@@H](C)CC)N(C)C(=O)C [epoxomicin]
In short: as §1

[2] = compound: CCn1c(C(=O)N(C2CC2)C2CC2)cc2c3c(ncn3C)c(Nc3cc(C)n(C)n3)nc21
In short: as §1

[3] = compound: CCn1cc(-c2ccnc3[nH]c(-c4cccc(CN(C)C)c4)cc23)c(-c2ccc(NC(=O)N(C)C)cc2)n1
In short: as §1

[4] = compound: CN(C)CC(=O)Nc1ccc2[nH]c(=O)c3ccccc3c2c1
In short: as §1

rosiglitazone = compound: CN(CCOC1=CC=C(C=C1)C[C@H]2C(=O)NC(=O)S2)C3=CC=CC=N3 (racemic) [rosiglitazone]
In short: as §1

[5] = compound: CN1C2=C(C3=C1C(=O)N(N=C3)CC4=CC(=CC=C4)N)SC(=C2)S(=O)C
In short: as §1

[6] = compound: CN1CCC(CNc2ccc3ncc(-c4cccc(OC(F)(F)F)c4)n3n2)CC1
In short: as §1

saracatinib = compound: CN1CCN(CCOc2cc(OC3CCOCC3)c3c(Nc4c(Cl)ccc5c4OCO5)ncnc3c2)CC1 [saracatinib]
In short: as §1

sotrastaurin = compound: CN1CCN(c2nc(C3=C(c4c[nH]c5ccccc45)C(=O)NC3=O)c3ccccc3n2)CC1 [sotrastaurin]
In short: as §1

alvocidib = compound: CN1CC[C@H](c2c(O)cc(O)c3c(=O)cc(-c4ccccc4Cl)oc23)[C@H](O)C1 [alvocidib]
In short: as §1

Tubastatin A = compound: CN1CCc2c(c3ccccc3n2Cc2ccc(C(=O)NO)cc2)C1 [Tubastatin A]
In short: as §1

[7] = compound: CNC(=O)C1=CC=CC=C1NC2=NC(=NC=C2Cl)NC3=C(C=C(C=C3)N4CCOCC4)OC
In short: as §1

defactinib = compound: CNC(=O)c1ccc(Nc2ncc(C(F)(F)F)c(NCc3nccnc3N(C)S(C)(=O)=O)n2)cc1 [defactinib]
In short: as §1

rucaparib = compound: CNCc1ccc(-c2[nH]c3cc(F)cc4c3c2CCNC4=O)cc1 [rucaparib]
In short: as §1

[8] = compound: CNc1nc(-c2ccc3c(N)n[nH]c3c2)cc(N2C[C@@H](C(=O)NC3CCCCC3)CC[C@H]2C)n1
In short: as §1

encorafenib = compound: COC(=O)N[C@@H](C)CNc1nccc(-c2cn(C(C)C)nc2-c2cc(Cl)cc(NS(C)(=O)=O)c2F)n1 [encorafenib]
In short: as §1

[9] = compound: COC(=O)[C@H](CCSC)NC(=O)C1=C(C=C(C=C1)NC[C@H](CS)N)C2=CC=CC=C2
In short: as §1

[10] = compound: CC[C@H](C)N1C=C(C2=C(C=C(C=C21)C3=CN=C(C=C3)N4CCNCC4)C(=O)NCC5=C(C=C(NC5=O)C)C)C
In short: as §1

UniProt Q69YL0, sequence (Q69YL0 whole entry, looked up): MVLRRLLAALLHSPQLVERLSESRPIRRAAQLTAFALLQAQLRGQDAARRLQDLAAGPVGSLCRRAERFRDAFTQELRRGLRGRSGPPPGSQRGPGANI
UniProt Q8N5F7, sequence (Q8N5F7 whole entry, looked up): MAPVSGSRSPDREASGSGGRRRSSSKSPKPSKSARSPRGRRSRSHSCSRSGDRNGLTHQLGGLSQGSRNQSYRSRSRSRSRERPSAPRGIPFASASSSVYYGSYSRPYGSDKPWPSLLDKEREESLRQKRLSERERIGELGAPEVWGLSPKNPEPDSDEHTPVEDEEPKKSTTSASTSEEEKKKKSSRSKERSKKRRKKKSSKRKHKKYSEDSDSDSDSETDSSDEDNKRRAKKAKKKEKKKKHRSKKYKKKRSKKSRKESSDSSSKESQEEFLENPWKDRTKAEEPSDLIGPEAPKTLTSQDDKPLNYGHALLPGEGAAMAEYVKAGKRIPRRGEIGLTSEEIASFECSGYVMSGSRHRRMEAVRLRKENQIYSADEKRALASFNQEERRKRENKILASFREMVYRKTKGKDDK
UniProt Q68DK7, sequence (Q68DK7 whole entry, looked up): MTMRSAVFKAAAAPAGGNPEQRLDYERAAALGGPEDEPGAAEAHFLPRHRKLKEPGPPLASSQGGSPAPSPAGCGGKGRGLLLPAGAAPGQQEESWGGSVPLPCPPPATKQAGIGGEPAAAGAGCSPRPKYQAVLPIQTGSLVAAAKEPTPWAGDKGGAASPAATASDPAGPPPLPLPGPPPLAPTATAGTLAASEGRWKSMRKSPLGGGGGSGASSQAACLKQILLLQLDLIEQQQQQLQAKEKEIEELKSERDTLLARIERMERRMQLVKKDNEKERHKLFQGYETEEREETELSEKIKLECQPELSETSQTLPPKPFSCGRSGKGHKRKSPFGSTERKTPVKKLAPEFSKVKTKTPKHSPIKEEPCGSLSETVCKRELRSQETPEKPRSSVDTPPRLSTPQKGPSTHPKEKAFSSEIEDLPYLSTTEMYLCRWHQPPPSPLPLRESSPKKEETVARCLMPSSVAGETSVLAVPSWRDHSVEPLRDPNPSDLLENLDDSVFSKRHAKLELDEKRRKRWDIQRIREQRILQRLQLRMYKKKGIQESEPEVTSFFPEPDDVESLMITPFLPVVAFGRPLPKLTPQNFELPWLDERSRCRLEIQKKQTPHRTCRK
UniProt Q9Y5B8, sequence (Q9Y5B8 whole entry, looked up): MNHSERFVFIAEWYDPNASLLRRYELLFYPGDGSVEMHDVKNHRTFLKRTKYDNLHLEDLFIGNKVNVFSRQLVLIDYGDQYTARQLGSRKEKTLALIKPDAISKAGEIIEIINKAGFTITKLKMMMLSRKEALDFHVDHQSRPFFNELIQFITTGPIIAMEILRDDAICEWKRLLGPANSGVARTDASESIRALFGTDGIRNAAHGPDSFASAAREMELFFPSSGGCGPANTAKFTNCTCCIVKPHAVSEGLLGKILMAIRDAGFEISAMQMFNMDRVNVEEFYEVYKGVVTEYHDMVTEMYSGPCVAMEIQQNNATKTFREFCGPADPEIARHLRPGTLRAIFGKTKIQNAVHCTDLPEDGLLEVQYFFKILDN
UniProt Q15746, sequence (Q15746 whole entry, looked up): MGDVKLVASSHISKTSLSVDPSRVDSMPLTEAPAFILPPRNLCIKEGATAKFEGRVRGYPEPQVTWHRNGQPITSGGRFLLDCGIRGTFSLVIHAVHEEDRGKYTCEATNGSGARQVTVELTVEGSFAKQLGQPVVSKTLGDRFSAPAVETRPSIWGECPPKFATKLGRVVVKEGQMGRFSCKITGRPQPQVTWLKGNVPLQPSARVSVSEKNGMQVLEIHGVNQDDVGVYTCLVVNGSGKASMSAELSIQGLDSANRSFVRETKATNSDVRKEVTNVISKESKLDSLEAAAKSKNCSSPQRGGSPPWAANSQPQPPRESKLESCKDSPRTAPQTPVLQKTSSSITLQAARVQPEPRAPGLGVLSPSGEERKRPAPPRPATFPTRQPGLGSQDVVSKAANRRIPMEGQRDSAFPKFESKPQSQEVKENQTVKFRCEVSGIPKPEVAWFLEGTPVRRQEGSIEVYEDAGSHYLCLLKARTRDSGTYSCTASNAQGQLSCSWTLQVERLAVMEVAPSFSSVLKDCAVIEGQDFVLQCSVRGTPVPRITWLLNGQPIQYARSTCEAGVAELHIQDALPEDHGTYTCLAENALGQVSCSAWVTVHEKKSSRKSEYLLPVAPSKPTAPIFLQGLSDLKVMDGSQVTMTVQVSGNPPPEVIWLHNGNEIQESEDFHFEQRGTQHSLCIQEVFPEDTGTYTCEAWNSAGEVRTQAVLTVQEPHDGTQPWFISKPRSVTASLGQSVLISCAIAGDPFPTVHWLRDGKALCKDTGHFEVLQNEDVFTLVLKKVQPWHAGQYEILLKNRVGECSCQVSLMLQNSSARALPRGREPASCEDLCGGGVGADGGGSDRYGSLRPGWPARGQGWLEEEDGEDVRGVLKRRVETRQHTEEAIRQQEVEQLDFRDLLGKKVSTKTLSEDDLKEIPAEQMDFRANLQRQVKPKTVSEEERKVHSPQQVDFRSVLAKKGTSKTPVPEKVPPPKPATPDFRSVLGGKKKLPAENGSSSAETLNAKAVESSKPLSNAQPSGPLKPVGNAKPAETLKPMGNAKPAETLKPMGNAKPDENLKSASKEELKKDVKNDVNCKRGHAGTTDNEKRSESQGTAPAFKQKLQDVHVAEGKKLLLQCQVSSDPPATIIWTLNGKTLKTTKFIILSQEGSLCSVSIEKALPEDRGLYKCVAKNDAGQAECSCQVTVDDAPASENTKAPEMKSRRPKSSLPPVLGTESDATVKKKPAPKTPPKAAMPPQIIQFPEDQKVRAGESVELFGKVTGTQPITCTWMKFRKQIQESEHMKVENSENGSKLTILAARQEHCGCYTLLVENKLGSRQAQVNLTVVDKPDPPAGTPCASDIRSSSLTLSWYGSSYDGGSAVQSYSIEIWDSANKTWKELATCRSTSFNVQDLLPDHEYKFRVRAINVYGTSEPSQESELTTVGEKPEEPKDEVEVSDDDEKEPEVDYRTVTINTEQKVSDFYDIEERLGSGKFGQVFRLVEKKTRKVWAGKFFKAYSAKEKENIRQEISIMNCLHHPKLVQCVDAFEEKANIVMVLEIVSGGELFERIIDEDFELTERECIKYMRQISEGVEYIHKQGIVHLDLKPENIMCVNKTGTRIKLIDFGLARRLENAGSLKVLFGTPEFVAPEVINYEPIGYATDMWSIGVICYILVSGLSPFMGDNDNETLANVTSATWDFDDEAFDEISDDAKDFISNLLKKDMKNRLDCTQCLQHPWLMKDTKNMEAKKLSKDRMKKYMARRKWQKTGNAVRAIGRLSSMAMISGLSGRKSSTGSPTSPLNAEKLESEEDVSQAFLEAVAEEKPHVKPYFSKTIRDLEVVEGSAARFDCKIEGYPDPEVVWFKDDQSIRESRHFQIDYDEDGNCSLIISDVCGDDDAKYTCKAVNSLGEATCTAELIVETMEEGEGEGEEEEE
UniProt O75438, sequence (O75438 whole entry, looked up): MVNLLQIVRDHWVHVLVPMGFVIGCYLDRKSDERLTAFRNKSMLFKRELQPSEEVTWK
UniProt O75607, sequence (O75607 whole entry, looked up): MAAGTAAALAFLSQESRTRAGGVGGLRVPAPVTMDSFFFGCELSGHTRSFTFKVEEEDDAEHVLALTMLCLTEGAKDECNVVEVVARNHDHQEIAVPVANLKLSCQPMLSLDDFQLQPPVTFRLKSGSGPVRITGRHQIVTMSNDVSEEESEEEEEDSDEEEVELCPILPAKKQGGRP
UniProt Q9BS92, sequence (Q9BS92 whole entry, looked up): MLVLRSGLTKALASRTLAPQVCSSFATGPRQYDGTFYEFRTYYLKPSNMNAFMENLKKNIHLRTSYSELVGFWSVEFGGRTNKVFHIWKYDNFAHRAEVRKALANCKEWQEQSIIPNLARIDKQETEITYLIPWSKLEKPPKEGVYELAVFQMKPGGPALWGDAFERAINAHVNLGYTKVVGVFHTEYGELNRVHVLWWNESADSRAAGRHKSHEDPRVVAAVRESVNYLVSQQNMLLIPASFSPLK

Target | log2 fold change [1] | log2 fold change (volasertib) | log2 fold change (epoxomicin) | log2 fold change [2] | log2 fold change [3] | log2 fold change [4] | log2 fold change (rosiglitazone) | log2 fold change [5] | log2 fold change [6] | log2 fold change (saracatinib) | log2 fold change (sotrastaurin) | log2 fold change (alvocidib) | log2 fold change (Tubastatin A) | log2 fold change [7] | log2 fold change (defactinib) | log2 fold change (rucaparib) | log2 fold change [8] | log2 fold change (encorafenib) | log2 fold change [9] | log2 fold change [10]
NME7 (UniProt Q9Y5B8) | -0.014 | -0.358 (active) | -0.072 | -0.033 | -0.044 | -0.045 | 0.104 | 0.014 | -0.314 | -0.109 | -0.017 | -0.117 | 0.054 | 0.016 | -0.047 | 0.006 | -0.001 | 0.086 | -0.006 | –
NIPSNAP3B (UniProt Q9BS92) | -0.238 | -0.028 | – | -0.039 | -0.019 | -0.088 | -0.069 | -0.176 | 0.073 | 0.122 | 0.066 | -0.029 | 0.01 | 0.112 | -0.026 | 0.31 (active) | -0.088 | -0.289 | 0.008 | 0.039
MYLK (UniProt Q15746) | -0.015 | -0.148 | – | -0.047 | 0.042 | 0.184 | 0.202 | -0.126 | -0.005 | 0.177 | -0.036 | -0.091 | 0.036 | 0.716 | -0.034 | -0.083 | -0.079 | 0.337 | -0.216 | -0.172
NDUFB1 (UniProt O75438) | -0.004 | -0.08 | 0.396 (active) | -0.026 | -0.102 | 0.006 | 0.009 | – | 0.282 (active) | – | 0.015 | -0.042 | -0.09 | -0.01 | -0.021 | -0.035 | – | 0.001 | 0.034 | -0.099
NPM3 (UniProt O75607) | 0.065 | 0.124 | – | 0.036 | 0.014 | -0.011 | -0.122 | 0.143 | 0.145 | 0 | 0 | 0.032 | 0.031 | -0.06 | 0.001 | 0.155 | -0.042 | 0.034 | -0.04 | -0.099
NCBP2AS2 (UniProt Q69YL0) | -0.255 | -0.193 | – | 0.027 | 0.026 | -0.072 | -0.063 | 0.049 | -0.906 (active) | 0.056 | 0.215 | -0.004 | -0.064 | -0.005 | 0.013 | -0.03 | -0.081 | 0.031 | 0.031 | -0.1
NKAP (UniProt Q8N5F7) | 0.026 | -0.3 | -0.109 | -0.028 | 0.092 | 0.052 | 0.024 | -0.025 | -0.164 | 0.067 | – | -0.142 | 0.093 | -0.296 | 0.092 | 0.055 | 0.085 | 0.149 | 0.039 | 0.082
MRPS26 (UniProt Q9BYN8) | 0.011 | -0.094 | 0.033 | -0.094 | -0.023 | 0.003 | 0.053 | 0.052 | -0.092 | -0.094 | -0.013 | 0.025 | 0.156 | 0.003 | -0.01 | 0.093 | 0.122 | 0.089 | 0.003 | –
MSL1 (UniProt Q68DK7) | 0.077 | 0.002 | 0.007 | -0.161 | -0.26 | -0.087 | 0.028 | 0.098 | -0.161 | -0.026 | 0.052 | – | – | -0.253 | -0.069 | -0.042 | 0.04 | -0.088 | -0.017 | -0.19
